Data published in ChEMBL document CHEMBL1201862, “PubChem BioAssay data set” (2004).
Screen size: about 420,000 compounds; about 50,000 (12%) were called active. Inconclusive results (about 26%) are left out. This is one part of a sample in which actives are shown more often than they occur. The calls are words filed in the database; no cut-off is given here.

Each compound was assayed against Tyrosyl-DNA phosphodiesterase 1 (Homo sapiens) (UniProt Q9NUW8) (assay: qHTS for Inhibitors of human tyrosyl-DNA phosphodiesterase 1 (TDP1): qHTS in cells in presence of CPT.).
Assay type: functional

Sequence of Tyrosyl-DNA phosphodiesterase 1 (Homo sapiens) (Q9NUW8 whole entry): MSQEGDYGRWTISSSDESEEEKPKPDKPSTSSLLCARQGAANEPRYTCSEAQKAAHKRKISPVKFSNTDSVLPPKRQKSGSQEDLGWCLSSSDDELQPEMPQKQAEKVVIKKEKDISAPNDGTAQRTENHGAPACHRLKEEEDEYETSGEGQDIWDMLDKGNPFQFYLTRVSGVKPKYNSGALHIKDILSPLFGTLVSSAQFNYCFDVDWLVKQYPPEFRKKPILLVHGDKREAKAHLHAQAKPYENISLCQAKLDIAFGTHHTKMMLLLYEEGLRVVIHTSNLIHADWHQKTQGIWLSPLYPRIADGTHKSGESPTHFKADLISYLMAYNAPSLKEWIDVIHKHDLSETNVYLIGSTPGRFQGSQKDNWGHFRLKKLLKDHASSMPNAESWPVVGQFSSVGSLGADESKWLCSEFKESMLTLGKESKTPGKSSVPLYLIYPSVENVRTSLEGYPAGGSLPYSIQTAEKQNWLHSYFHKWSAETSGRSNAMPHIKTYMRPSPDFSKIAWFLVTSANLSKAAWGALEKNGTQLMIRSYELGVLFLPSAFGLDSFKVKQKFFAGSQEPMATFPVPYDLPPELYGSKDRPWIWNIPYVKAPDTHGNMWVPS

Potency, active:
COc1ccccc1/C=C/C(=O)c1cccs1 9.44 µM, COc1ccc(OC)c(/C=C/c2cccc3c2N(CCCCI)C=S3/C=C/c2cc(OC)ccc2OC)c1 (stereo not given) 6.31 µM, CC(C)C(C)c1cccc2c1NC=S2C(C)C(C)C (stereo not given) 5.62 µM, ICCCCN1C=S(CI)c2ccccc21 (stereo not given) 10 µM, Cc1cccc2c1N(CCCCI)C=S2C (stereo not given) 3.98 µM
